The source of these data is ChEMBL document CHEMBL5606460, “ASAP - DENV-2 NS2B-NS3 protease fluorescence single point” (2024).

The assay deals with Genome polyprotein (dengue virus type 2) (UniProt P29990).

The structures appear in SMILES notation. In all, about 2,000 compounds went through this assay and about 110 (5.5%) showed an effect of 50% or more. The sample holds strong results, similar compounds and a random draw of the others, so the mix is not that of the screen.

For `O=C(Nc1cccc2cccnc12)C1CCNCC1`, the inhibition is, setting by setting: (Thailand/16681/1984, Concentration 49.95 uM, Number of replicates 2.0, Standard deviation 0.4211783883506398 %) -0.871%; (Thailand/16681/1984, Concentration 99.9 uM, Number of replicates 2.0, Standard deviation 1.2273405052219766 %) 51.5%.
For `Nc1nccc2cc(Br)ccc12`, the inhibition is -2.94% (Thailand/16681/1984, Concentration 49.95 uM, Number of replicates 2.0, Standard deviation 5.1898726049351325 %) and -2.95% (Thailand/16681/1984, Concentration 99.9 uM, Number of replicates 2.0, Standard deviation 6.552121336877266 %).
For `COc1ccc(Cl)c2sc(NC(=O)c3ccccc3NS(=O)(=O)c3ccc(Cl)cc3)nc12`, the inhibition (Thailand/16681/1984, Concentration 198.0 uM, Number of replicates 2.0, Standard deviation 9.166560145189157 %) amounted to 8.28%.
On to `CC(C)Nc1nc2ccc(C(=O)Nc3nnc4cccnn34)cc2[nH]1`, for which the inhibition reads like this: (Thailand/16681/1984, Concentration 49.5 uM, Number of replicates 2.0, Standard deviation 0.47864102228875616 %) -2.54%; (Thailand/16681/1984, Concentration 99.01 uM, Number of replicates 2.0, Standard deviation 0.9476878624230379 %) -0.35%; (Thailand/16681/1984, Concentration 198.0 uM, Number of replicates 2.0, Standard deviation 0.5058242222917364 %) 4.68%.
As to `Cc1cc(CO)c2cccc(Cc3ccccc3NC(=O)CCC3CCNCC3)c2n1`, the inhibition was -4.33% (Thailand/16681/1984, Concentration 49.95 uM, Number of replicates 2.0, Standard deviation 0.7055143046624119 %) and 6.21% (Thailand/16681/1984, Concentration 99.9 uM, Number of replicates 2.0, Standard deviation 1.236554143481246 %).
On to `Cc1cc(CO)c2cccc(NC(=O)CC3CNC3)c2n1`, for which the inhibition is 7.76% (Thailand/16681/1984, Concentration 49.95 uM, Number of replicates 2.0, Standard deviation 1.3762045228616064 %) and 14.8% (Thailand/16681/1984, Concentration 99.9 uM, Number of replicates 2.0, Standard deviation 1.6376626661863318 %).
Regarding `Cc1cc(CO)c2cccc(NC(=O)CC3CCNCC3)c2n1`, the inhibition reads like this: (Thailand/16681/1984, Concentration 49.95 uM, Number of replicates 2.0, Standard deviation 2.142909982415651 %) 8.3%; (Thailand/16681/1984, Concentration 99.9 uM, Number of replicates 2.0, Standard deviation 0.2007188026491294 %) 53.9%.
As for `Cc1cc(CO)c2cccc(NC(=O)C[C@H]3CCCN3)c2n1`, the inhibition (Thailand/16681/1984, Concentration 49.95 uM, Number of replicates 2.0, Standard deviation 1.87682580099837 %) was found to be 7.72% and the inhibition (Thailand/16681/1984, Concentration 99.9 uM, Number of replicates 2.0, Standard deviation 2.520000533440925 %) amounted to 13.9%.
`Cc1cc(CO)c2cccc(Cc3cccc(NC(=O)CCC4CCNCC4)c3)c2n1`: the inhibition reads like this: (Thailand/16681/1984, Concentration 49.95 uM, Number of replicates 2.0, Standard deviation 1.9905342893580933 %) 36.1%; (Thailand/16681/1984, Concentration 99.9 uM, Number of replicates 2.0, Standard deviation 0.13016565259146895 %) 90.2%.
`Cc1cc(CO)c2cccc(Cc3cccc(NC(=O)Cc4c(C)c5c(=O)[nH]n(C)c5[nH]c4=O)c3)c2n1`: the inhibition (Thailand/16681/1984, Concentration 49.95 uM, Number of replicates 2.0, Standard deviation 0.9721935995806666 %) was found to be 38.4% and the inhibition (Thailand/16681/1984, Concentration 99.9 uM, Number of replicates 2.0, Standard deviation 1.6660426680996274 %) came to 65.6%.
For the compound `Cc1cc(CO)c2cccc(NC(=O)CCC3CCNCC3)c2n1`, the inhibition turned out to be 99.7% (Thailand/16681/1984, Concentration 49.95 uM, Number of replicates 2.0, Standard deviation 0.01891415691253689 %) and 99.6% (Thailand/16681/1984, Concentration 99.9 uM, Number of replicates 2.0, Standard deviation 0.03175377284289565 %).
For `Cc1cc(CO)c2cccc(Cc3cccc(NC(=O)CNC4CC4)c3)c2n1`, the inhibition by setting is: (Thailand/16681/1984, Concentration 49.95 uM, Number of replicates 2.0, Standard deviation 1.5245757174015988 %) 0.182%; (Thailand/16681/1984, Concentration 99.9 uM, Number of replicates 2.0, Standard deviation 1.8285218036822166 %) 7.46%.
As to `Cc1cc(CO)c2cccc(Cc3cccc(NC(=O)C[C@H]4CCCN4)c3)c2n1`, the inhibition reads like this: (Thailand/16681/1984, Concentration 49.95 uM, Number of replicates 2.0, Standard deviation 0.1263380443971036 %) -4.58%; (Thailand/16681/1984, Concentration 99.9 uM, Number of replicates 2.0, Standard deviation 0.8674748654209231 %) -4.17%.
Regarding `Cc1cc(CO)c2cccc(NCC3CCNCC3)c2n1`, the inhibition reads like this: (Thailand/16681/1984, Concentration 49.95 uM, Number of replicates 2.0, Standard deviation 0.8313641199663653 %) -6.22%; (Thailand/16681/1984, Concentration 99.9 uM, Number of replicates 2.0, Standard deviation 1.3048073716258033 %) 0.772%.
Turning to `Cc1cc(CO)c2cccc(NC(=O)Cc3c(C)c4c(=O)[nH]n(C)c4[nH]c3=O)c2n1`, the inhibition (Thailand/16681/1984, Concentration 49.95 uM, Number of replicates 2.0, Standard deviation 1.6565788461475972 %) is 17.7% and the inhibition (Thailand/16681/1984, Concentration 99.9 uM, Number of replicates 2.0, Standard deviation 1.9416844060600267 %) amounted to 32.2%.
Consider `Cc1cc(CO)c2cccc(Cc3ccccc3NC(=O)Cc3c(C)c4c(=O)[nH]n(C)c4[nH]c3=O)c2n1`, for which the inhibition reads like this: (Thailand/16681/1984, Concentration 49.95 uM, Number of replicates 2.0, Standard deviation 2.5458058686723866 %) 22.5%; (Thailand/16681/1984, Concentration 99.9 uM, Number of replicates 2.0, Standard deviation 1.6741240734205003 %) 45.5%.
Turning to `Cc1cc(N)c2cccc(Br)c2n1`, the inhibition by setting is: (Thailand/16681/1984, Concentration 49.95 uM, Number of replicates 2.0, Standard deviation 5.849609152234285 %) -8.02%; (Thailand/16681/1984, Concentration 99.9 uM, Number of replicates 2.0, Standard deviation 5.75747614138947 %) -7.97%.
On to `Cc1cc(CO)c2cccc(Cc3ccccc3NC(=O)Cc3c[nH]c4ccccc34)c2n1`, for which the inhibition (Thailand/16681/1984, Concentration 49.95 uM, Number of replicates 2.0, Standard deviation 1.1797806526631314 %) worked out at 5.6% and the inhibition (Thailand/16681/1984, Concentration 99.9 uM, Number of replicates 2.0, Standard deviation 0.9471475819719768 %) came out at 13.1%.
Consider `CNC(=O)c1cc(Cl)ccc1NS(=O)(=O)c1cc(Cl)cc(C(=O)NC)c1OC`, for which the inhibition is, setting by setting: (Thailand/16681/1984, Concentration 49.5 uM, Number of replicates 2.0, Standard deviation 3.5107220562143744 %) -1.24%; (Thailand/16681/1984, Concentration 99.01 uM, Number of replicates 2.0, Standard deviation 4.644293157051252 %) 1.93%; (Thailand/16681/1984, Concentration 198.0 uM, Number of replicates 2.0, Standard deviation 3.3165321375743706 %) 8.2%.
On to `O=Cc1ccc(N2CCC(C(=O)Nc3ccc(F)cc3C(F)(F)F)CC2)cc1`, for which the inhibition (Thailand/16681/1984, Concentration 25.0 uM, Number of replicates 1.0) came to 12.5%.
`O=C(O)c1cnn(C2CCN(C(=O)c3ccnc4[nH]cnc34)CC2)c1`: the inhibition was -2.48% (Thailand/16681/1984, Concentration 49.5 uM, Number of replicates 2.0, Standard deviation 1.214191700010942 %); -2.88% (Thailand/16681/1984, Concentration 99.01 uM, Number of replicates 2.0, Standard deviation 1.7130868961137902 %); -2.86% (Thailand/16681/1984, Concentration 198.0 uM, Number of replicates 2.0, Standard deviation 1.3863533153956358 %).
Turning to `COc1ccccc1OCCn1cc(C2CCNCC2)c(C)n1`, the inhibition is -1.35% (Thailand/16681/1984, Concentration 49.5 uM, Number of replicates 2.0, Standard deviation 0.4008605306484476 %); 0.612% (Thailand/16681/1984, Concentration 99.01 uM, Number of replicates 2.0, Standard deviation 0.8515456477601485 %); 2.21% (Thailand/16681/1984, Concentration 198.0 uM, Number of replicates 2.0, Standard deviation 0.3007587308619815 %).
